The list is not random: actives were taken first. Their share in the collection is about 1.6%.
KCNQ2 block: inhibitors of rat KCNQ2 potassium channel. B-score at 10 µM. O88943. CHO-K1 KCNQ2, FluxOR thallium flux, 20 min; active compounds read low. AID 2156. 310,000 tested, 1.1% active;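 active = fluorescence ratio B-score at most minus 3 library SDs, with starting brightness B-score within 2 library SDs, cut at about -5.5 in these data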
KCNQ2 pot: enhances the rat KCNQ2 potassium channel | O88943 | CHO-K1 KCNQ2, FluxOR thallium flux fluorescence; active compounds read high | B-score at 10 µM | 310,000 tested, 0.54% active | AID 2239;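 active = fluorescence ratio B-score at least 3 SD of library B-scores, with initial fluorescence B-score within 3 of them, cut at about 5.3 in these data; same plate scores as AID 2156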;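 also: B-score of peak minus minimum over baseline fluorescence ratio after K+ and Tl+ stimulus; positive B-score means potentiation of KCNQ2 with more thallium influx and brighter signal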
KCNQ2 block conf: rat KCNQ2 channel inhibition, confirmatory screen; KCNQ2-expressing cells, thallium flux; active compounds read low; 1,000 tested, 57% active; activity change, negative = inhibition, % at 10 µM; shares compounds with KCNQ2 block
KCNQ1 spec: KCNQ2 inhibitor that also affects human KCNQ1 channel; shares compounds with KCNQ2 block; KCNQ1-expressing cells, FluxOR thallium flux fluorescence; active compounds read low; activity change, negative = inhibition, % at 10 µM; 1,000 tested, 15% active;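 active = activity change at least 3 SD of negative controls below their mean in both duplicate wells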;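 also: CHO cells stably transfected with KCNQ1 and depolarized by potassium stimulus; peak minus minimum fluorescence over baseline after thallium addition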
CHO Tl ctr: KCNQ2 inhibitor counter-screen hit in parental CHO cells; 1,000 tested, 14% active; AID 493029; activity change, % at 10 µM; shares compounds with KCNQ2 block; thallium flux counter-screen; active compounds read low
KCNQ2 patch conf: confirmation of rat KCNQ2 potassium channel inhibitors | shares compounds with KCNQ2 block | KCNQ2-expressing cells, automated patch clamp current | calls only at 10 µM | 550 tested, 49% active
Large screens that a line does not name were inactive (follow-up assays come after a bar, where shown). Unless noted, no rule for the calls is given here.

CCN(CCCn1c(SCC#N)nc2ccccc2c1=O)c1ccccc1	KCNQ2 block -8.8 | KCNQ2 block conf inactive | KCNQ1 spec inactive | CHO Tl ctr inactive
CCOC(=O)N1CCc2c(sc3c2c(=O)n(Cc2ccccc2)c(=O)n3CC(=O)NCC2CCCO2)C1 (configuration not stated)	none
CCc1ccc(-c2nc(CSCC(=O)N3CCN(c4ccccn4)CC3)c(C)o2)cc1	KCNQ2 block -10 | KCNQ2 block conf -38% | KCNQ1 spec -40% | CHO Tl ctr -32% | KCNQ2 patch conf inactive
COc1ccc(CN(C)CC2CCCN(CCc3ccc(Cl)cc3)C2)cc1OC (configuration not stated)	none (no result: KCNQ2 pot)
Cc1c(CCOC(=O)CC23CC4CC(CC(C4)C2)C3)sc[n+]1CC(=O)c1ccc(Br)cc1	KCNQ2 block -9.97 | KCNQ2 block conf -28.5% | KCNQ1 spec inactive | CHO Tl ctr inactive | KCNQ2 patch conf active
Cc1ccc(-c2nnc(N3CCN(C(=O)COc4ccccc4)CC3)c3ccccc23)cc1	KCNQ2 block -7.64 | KCNQ2 block conf -27.0% | KCNQ1 spec inactive | CHO Tl ctr inactive | KCNQ2 patch conf active
COc1ccccc1OCC(=O)N(Cc1nc(-c2ccccc2)no1)C(C)C	none
COCCn1c(-c2ccc(OC)cc2)cnc1N	none (no result: KCNQ2 pot)
O=C(c1ccc(Cl)c(NC2=NC3CS(=O)(=O)CC3S2)c1)N1CCN(c2ccccc2)CC1 (configuration not stated)	none (no result: KCNQ2 pot)
CCOC(=O)c1cc2sccc2n1Cc1ccccc1	none
CCOc1cc(CNCc2cccs2)cc(Br)c1OCC	none (no result: KCNQ2 pot)
COc1ccc(OC)c2[nH]c(=O)c(CCNC(=O)c3ccc(S(=O)(=O)N4CCCCC4)cc3)cc12	none
COc1cccc(OCC(=O)Nc2ccccc2NC(C)=O)c1	none (no result: KCNQ2 pot)
CCc1ccccc1NC(=O)NC(C)c1ccc2c(c1)OCO2 (configuration not stated)	none
COc1ccc(-c2noc(-c3ccccc3-c3ccccc3)n2)cc1OC	KCNQ2 block -8.9 | KCNQ2 block conf inactive | KCNQ1 spec inactive | CHO Tl ctr inactive
O=C(CSc1nnc(Cc2cccs2)n1Cc1ccco1)Nc1ccc(Cl)cc1Cl	KCNQ2 block -6.9 | KCNQ2 block conf inactive | KCNQ1 spec inactive | CHO Tl ctr inactive
CC(C)N(C(=O)c1nn(C)c2c1CSc1ccccc1-2)C1CCCCC1	KCNQ2 block -8.7 | KCNQ2 block conf -26% | KCNQ1 spec inactive | CHO Tl ctr inactive | KCNQ2 patch conf inactive
CC1CCN(c2nc3ccccc3nc2C(C#N)C(=O)OC2CCCCC2)CC1 (configuration not stated)	none (no result: KCNQ2 pot)
CCOc1ccc(N(CC(=O)NC(C)C)C(=O)CCC(=O)Nc2ccccn2)cc1	none (no result: KCNQ2 pot)
Cc1ccc(S(=O)(=O)CC(O)COc2ccc(F)cc2Cl)cc1 (configuration not stated)	none
Cc1ccc(S(=O)(=O)c2nc(-c3ccccc3Cl)oc2N(C)C)cc1	none (no result: KCNQ2 pot)
O=C(C1CCCN(S(=O)(=O)c2cccc3nsnc23)C1)N1CCN(c2ccccn2)CC1 (configuration not stated)	none
O=C(CCN1CCOCC1)c1ccccc1	KCNQ2 block -9.89 | KCNQ2 block conf inactive | KCNQ1 spec inactive | CHO Tl ctr inactive
O=C(CS(=O)(=O)c1cn(CC(=O)N2CCOCC2)c2ccccc12)NCc1ccc(F)cc1	none
CCOC(=O)C1C(=O)C=C(c2ccc(C)cc2)CC1c1ccccc1 (configuration not stated)	KCNQ2 block -7.2 | KCNQ2 block conf -26% | KCNQ1 spec inactive | CHO Tl ctr inactive | KCNQ2 patch conf inactive
Cn1nc(CC(=O)NCc2cccc3ccccc23)c2ccccc2c1=O	none
CCOc1ccc(NC(=O)COc2nsnc2N2CCCCC2)cc1	none
CC(=O)NC(=O)NC1CSCC1OC(C)=O (configuration not stated)	none
CN(C)CCN(Cc1ccccc1)c1nccc(N(C)C)c1C#N	none
Cc1ccc(-c2cc(C(=O)N3CC(C)OC(C)C3)c3ccccc3n2)o1 (configuration not stated)	KCNQ2 block -10.6 | KCNQ2 block conf -33.0% | KCNQ1 spec inactive | CHO Tl ctr inactive | KCNQ2 patch conf active
CC1=NN(C(=O)COc2ccccc2C)C(O)(c2ccc(Cl)cc2)C1 (configuration not stated)	KCNQ2 block -8.1 | KCNQ2 block conf -24% | KCNQ1 spec inactive | CHO Tl ctr inactive | KCNQ2 patch conf active
Cc1cccc(NC(=O)Cn2c(=O)oc3ccccc32)n1	none
C(=C\c1ccccc1)/CN1CCN(C(c2ccccc2)c2ccccc2)CC1	none (no result: KCNQ2 pot)
O=C(NCc1ccco1)c1ccc2c(c1)OCCO2	none
Cc1ccc(OCCOCCN2CCN(C)CC2)c(C(C)(C)C)c1	none
